From PMC8222333, “AsCas12a ultra nuclease facilitates the rapid generation of therapeutic cell medicines”
Residue numbers refer to the chain shown, from its start.

Experiments:
Experiment in all cases: Spec-seq (native PAGE EMSA with sequencing of bound and unbound); 25 mM Tris-HCl pH 7.4, 150 mM KCl, 5 mM MgCl2, 10% glycerol, 1 mM DTT, 40 ng/uL salmon sperm DNA; 400 nM Cas12a, 480 nM crRNA, 50 nM library, 37 C 1 h; native PAGE at room temperature; high values mean tight binding
Conditions in all cases: protein: recombinant
dAsCas12a Ultra = dAsCas12a Ultra (Acidaminococcus sp., UniProt U2UMQ6 1-1307, M537R;F870L;D908A;E993A;D1235A)
dAsCas12a E174R = dAsCas12a E174R (Acidaminococcus sp., UniProt U2UMQ6 1-1307, E174R;D908A;E993A;D1235A);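 further: relative affinity from the bound to unbound sequence frequency ratio in Spec-seq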
dAsCas12a S542R = dAsCas12a S542R (Acidaminococcus sp., UniProt U2UMQ6 1-1307, S542R;D908A;E993A;D1235A);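 further: relative affinity from the bound to unbound sequence frequency ratio in Spec-seq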
d-enCas12a = d-enCas12a (Acidaminococcus sp., UniProt U2UMQ6 1-1307, E174R;S542R;K548R;D908A;E993A;D1235A)
d-enCas12a-Ultra = d-enCas12a-Ultra (Acidaminococcus sp., UniProt U2UMQ6 1-1307, E174R;S542R;K548R;M537R;F870L;D908A;E993A;D1235A);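 further: relative affinity from the bound to unbound sequence frequency ratio in Spec-seq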

B1: GCTT (dsDNA)
DNA 1: GCTATCTAGTGCTCAGTACGCACTGGCTTAGGAAACTTCTGGCAGGACCAGGTCATGAGATCGGAAGAGCACACGTCTGAACTCCAGTCA
DNA 2: TGACTGGAGTTCAGACGTGTGCTCTTCCGATCTCATGACCTGGTCCTGCCAGAAGTTTCCTAAGCCAGTGCGTACTGAGCACTAGATAGC
RNA: AAUUUCUACUCUUGUAGAUAGGAAACUUCUGGCAGGACC
- binding signal (dAsCas12a Ultra): -8.74 lnKA
- binding signal (dAsCas12a E174R): -8.39 lnKA
- binding signal (dAsCas12a S542R): -8.31 lnKA
- binding signal (d-enCas12a): -5.83 lnKA
- binding signal (d-enCas12a-Ultra): -3.16 lnKA

B2: TAAA (dsDNA)
DNA 1: B1 DNA 1 with G26T, C27A, T28A, T29A
DNA 2: B1 DNA 2 with A62T, A63T, G64T, C65A
RNA: B1 RNA
- binding signal (dAsCas12a Ultra): -8.83 lnKA
- binding signal (dAsCas12a S542R): -8.25 lnKA
- binding signal (d-enCas12a): -5.38 lnKA
- binding signal (d-enCas12a-Ultra): -3.04 lnKA

B3: TAGA (dsDNA)
DNA 1: B1 DNA 1 with G26T, C27A, T28G, T29A
DNA 2: B1 DNA 2 with A62T, A63C, G64T, C65A
RNA: B1 RNA
- binding signal (dAsCas12a Ultra): -8.98 lnKA
- binding signal (dAsCas12a S542R): -8.65 lnKA
- binding signal (d-enCas12a): -5.31 lnKA
- binding signal (d-enCas12a-Ultra): -3.33 lnKA

B4: GGTT (dsDNA)
DNA 1: B1 DNA 1 with C27G
DNA 2: B1 DNA 2 with G64C
RNA: B1 RNA
- binding signal (dAsCas12a Ultra): -8.59 lnKA
- binding signal (dAsCas12a E174R): -8.64 lnKA
- binding signal (dAsCas12a S542R): -8.19 lnKA
- binding signal (d-enCas12a): -5.45 lnKA
- binding signal (d-enCas12a-Ultra): -2.7 lnKA

B5: GTGA (dsDNA)
DNA 1: B1 DNA 1 with C27T, T28G, T29A
DNA 2: B1 DNA 2 with A62T, A63C, G64A
RNA: B1 RNA
- binding signal (dAsCas12a Ultra): -7.93 lnKA
- binding signal (dAsCas12a E174R): -8.87 lnKA
- binding signal (dAsCas12a S542R): -7.67 lnKA
- binding signal (d-enCas12a): -5.45 lnKA
- binding signal (d-enCas12a-Ultra): -3.14 lnKA

B6: GGGA (dsDNA)
DNA 1: B1 DNA 1 with C27G, T28G, T29A
DNA 2: B1 DNA 2 with A62T, A63C, G64C
RNA: B1 RNA
- binding signal (dAsCas12a Ultra): -8.93 lnKA
- binding signal (dAsCas12a S542R): -8.02 lnKA
- binding signal (d-enCas12a): -5.68 lnKA
- binding signal (d-enCas12a-Ultra): -3.47 lnKA

B7: GTCT (dsDNA)
DNA 1: B1 DNA 1 with C27T, T28C
DNA 2: B1 DNA 2 with A63G, G64A
RNA: B1 RNA
- binding signal (dAsCas12a Ultra): -8.79 lnKA
- binding signal (dAsCas12a E174R): -8.88 lnKA
- binding signal (dAsCas12a S542R): -7.55 lnKA
- binding signal (d-enCas12a): -4.02 lnKA
- binding signal (d-enCas12a-Ultra): -0.927 lnKA

B8: TATT (dsDNA)
DNA 1: B1 DNA 1 with G26T, C27A
DNA 2: B1 DNA 2 with G64T, C65A
RNA: B1 RNA
- binding signal (dAsCas12a Ultra): -8.42 lnKA
- binding signal (dAsCas12a E174R): -8.04 lnKA
- binding signal (dAsCas12a S542R): -7.99 lnKA
- binding signal (d-enCas12a): -3.27 lnKA
- binding signal (d-enCas12a-Ultra): -1.25 lnKA

B9: GGTC (dsDNA)
DNA 1: B1 DNA 1 with C27G, T29C
DNA 2: B1 DNA 2 with A62G, G64C
RNA: B1 RNA
- binding signal (dAsCas12a Ultra): -8.4 lnKA
- binding signal (dAsCas12a E174R): -8.96 lnKA
- binding signal (dAsCas12a S542R): -8.74 lnKA
- binding signal (d-enCas12a): -3.44 lnKA
- binding signal (d-enCas12a-Ultra): -0.971 lnKA

B10: TCAA (dsDNA)
DNA 1: B1 DNA 1 with G26T, T28A, T29A
DNA 2: B1 DNA 2 with A62T, A63T, C65A
RNA: B1 RNA
- binding signal (dAsCas12a Ultra): -8.83 lnKA
- binding signal (dAsCas12a S542R): -7.68 lnKA
- binding signal (d-enCas12a): -5.65 lnKA
- binding signal (d-enCas12a-Ultra): -3.39 lnKA

B11: GGTA (dsDNA)
DNA 1: B1 DNA 1 with C27G, T29A
DNA 2: B1 DNA 2 with A62T, G64C
RNA: B1 RNA
- binding signal (dAsCas12a Ultra): -7.78 lnKA
- binding signal (dAsCas12a E174R): -8.41 lnKA
- binding signal (dAsCas12a S542R): -7.66 lnKA
- binding signal (d-enCas12a): -3.21 lnKA
- binding signal (d-enCas12a-Ultra): -0.816 lnKA

B12: GTGT (dsDNA)
DNA 1: B1 DNA 1 with C27T, T28G
DNA 2: B1 DNA 2 with A63C, G64A
RNA: B1 RNA
- binding signal (dAsCas12a Ultra): -8.66 lnKA
- binding signal (dAsCas12a E174R): -8.98 lnKA
- binding signal (dAsCas12a S542R): -8.04 lnKA
- binding signal (d-enCas12a): -5.78 lnKA
- binding signal (d-enCas12a-Ultra): -3.14 lnKA

B13: TCCA (dsDNA)
DNA 1: B1 DNA 1 with G26T, T28C, T29A
DNA 2: B1 DNA 2 with A62T, A63G, C65A
RNA: B1 RNA
- binding signal (dAsCas12a Ultra): -7.24 lnKA
- binding signal (dAsCas12a E174R): -6.64 lnKA
- binding signal (dAsCas12a S542R): -3.52 lnKA
- binding signal (d-enCas12a): -2.15 lnKA
- binding signal (d-enCas12a-Ultra): -0.457 lnKA

B14: TCAC (dsDNA)
DNA 1: B1 DNA 1 with G26T, T28A, T29C
DNA 2: B1 DNA 2 with A62G, A63T, C65A
RNA: B1 RNA
- binding signal (dAsCas12a Ultra): -8.33 lnKA
- binding signal (dAsCas12a S542R): -7.5 lnKA
- binding signal (d-enCas12a): -5.3 lnKA
- binding signal (d-enCas12a-Ultra): -3 lnKA

B15: TCCG (dsDNA)
DNA 1: B1 DNA 1 with G26T, T28C, T29G
DNA 2: B1 DNA 2 with A62C, A63G, C65A
RNA: B1 RNA
- binding signal (dAsCas12a Ultra): -7.52 lnKA
- binding signal (dAsCas12a E174R): -7.89 lnKA
- binding signal (dAsCas12a S542R): -3.6 lnKA
- binding signal (d-enCas12a): -3.12 lnKA
- binding signal (d-enCas12a-Ultra): -0.639 lnKA
